# HP1b chromo inh – inhibitors of HP1-beta chromodomain binding to methylated histone tails. P83916. AlphaScreen HP1-beta / biotin-H3K9me3 peptide binding. Potency, µM (highest dose often 114 µM), actives largely listed as inhibitors. 390,000 compounds, 0.56% hits. AID 540317; note: nearly all actives have a fitted effect of over 70% in size
# Target sequence (P83916 whole entry, looked up): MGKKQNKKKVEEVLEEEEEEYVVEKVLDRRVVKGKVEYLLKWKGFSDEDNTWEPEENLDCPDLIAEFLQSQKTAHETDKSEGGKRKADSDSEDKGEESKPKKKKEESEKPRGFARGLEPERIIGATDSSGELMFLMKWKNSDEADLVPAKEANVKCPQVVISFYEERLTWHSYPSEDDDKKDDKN
#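 HP1-beta protein (50 nM final) preincubated 30 min at room temperature with biotinylated H3(1-18)K9me3 peptide (50 nM) in PBS pH 7.4, 0.01% Tween-20, then compound added for 30 min. AlphaScreen streptavidin donor/nickel chelate acceptor beads (10 ug/mL final), 30 min dark, luminescence read.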
# G9a block – G9a (human) methyltransferase inhibition. G9a H3K9 monomethylation, AlphaScreen, 2 h. Potency, µM (top dose mostly 102 µM), hits mostly inhibitors. Q96KQ7. 350,000 compounds, 8.8% hits; note: nearly all actives have a fitted effect of over 75% in size
# Target sequence (Q96KQ7 913-1193 limits assumed): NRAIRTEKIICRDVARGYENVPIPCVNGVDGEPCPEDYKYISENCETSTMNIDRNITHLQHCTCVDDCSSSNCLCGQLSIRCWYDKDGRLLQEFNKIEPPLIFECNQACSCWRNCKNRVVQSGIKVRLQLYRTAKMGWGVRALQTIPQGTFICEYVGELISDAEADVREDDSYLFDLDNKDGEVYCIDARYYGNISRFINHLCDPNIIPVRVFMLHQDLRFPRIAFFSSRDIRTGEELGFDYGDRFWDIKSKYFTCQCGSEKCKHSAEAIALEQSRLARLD
#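 Using a bead-based AlphaScreen, monomethylated H3K9 product from 2 h room-temperature reactions (G9a 20 nM, peptide 500 nM, SAM 20 uM) was detected with 0.5 ug/mL rabbit anti-H3K9me1 antibody.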
# JMJD2A Tudor inh – blocks the human JMJD2A Tudor domain; AlphaScreen JMJD2A-Tudor / H3K4me3 peptide binding; AID 504339; Potency, µM (doses to about 114 µM), most hits filed as inhibitors; 390,000 compounds, 4.4% hits; note: nearly all actives have a fitted effect of over 50% in size
# L3MBTL1 block – L3MBTL1 (human) inhibition | Q9Y468 | AlphaScreen L3MBTL1–H3K9me1 peptide binding | Potency, µM (series often up to 57.1 µM), most hits filed as inhibitors | 230,000 compounds, 0.66% hits; note: nearly all actives have a fitted effect of over 60% in size
#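 L3MBTL1 50 nM + b-AHA-H3(1-15)K9me1 75 nM, 30 min RT; compound added, 30 min RT; streptavidin donor/Ni-chelate acceptor beads 10 ug/mL each final, 30 min RT dark; AlphaScreen read.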
# BAZ2B block – inhibitors of human BAZ2B bromodomain. Q9UIF8. AlphaScreen BAZ2B-H3K14Ac peptide displacement. Potency, µM (series often up to 114 µM), most hits filed as inhibitors. 360,000 compounds, 4.4% hits; note: nearly all actives have a fitted effect of over 60% in size
#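 AlphaScreen luminescence quantifies BAZ2B engagement of H3K14Ac peptide; the protein and biotinylated peptide are both at 50 nM final, buffer PBS pH 7.4 with 0.01% Tween-20, all steps at room temperature.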
# Sfp PPTase inh – inhibitors of Bacillus subtilis Sfp phosphopantetheinyl transferase. Q9F4F7. Biochemical Sfp PPTase activity, qHTS. Potency, µM, actives largely listed as inhibitors. 310,000 compounds, 3.5% hits;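 note: the enzyme is Sfp with the accession as filed and its product quenches rhodamine fluorescence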
#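 Fluorescence-quenching assay: 15 nM Sfp-PPTase preincubated 15 min at room temperature with compound, then 5 uM rhodamine-CoA and 12.5 uM BHQ-2-labelled YbbR peptide added. Fluorescence (ex 525/em 598 nm) read at start and after 30 min; difference gives rate.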
# A number is an active result; 0 = inactive; ? = inconclusive; - = no result shown; ! = not confirmed by another sample; [ ] = remark or other dose. Shown are actives, neighbours in structure and some others; about 12% of the full set was active somewhere. Calls come from the whole dose curve; as a rule, active = well fitted curve in the direction sought with a large enough effect; inconclusive = small, poorly fitted or top-dose-only effect, or another doubt; inactive = no such curve, though single readings can be large; an effect the other way counts as inactive or inconclusive.
SMILES,HP1b chromo inh,G9a block,JMJD2A Tudor inh,L3MBTL1 block,BAZ2B block,Sfp PPTase inh
CCOC(=O)c1cc(-c2ccc(OC)cc2)n(CCC(=O)Nc2ccccc2OC)c1C,0,0,28µM,-,79µM,-
COc1ccc(N2CCN(C(=O)c3cnc(N4CCCC4)nc3C)CC2)cc1,0,0[12.7 µM],0,-,0,-
CCCCCCCCc1nc(=S)[nH][nH]1,?,0.891µM,?,0,0,20µM
O=C(Nc1ccc2oc(-c3cccnc3)nc2c1)c1ccc(-c2ccccc2OC(F)(F)F)o1,0,0,0,-,0,-
CCN1C(=O)[C@H]2[C@@H]3[C@H](O)[C@H](O)CC(=O)[C@H]3CC[C@H]2C1=O,-,-,-,-,-,0
CN(C)CCN(C(=O)CCS(=O)(=O)c1ccccc1)c1nc2c(F)cccc2s1,0,28µM,0,-,0,0
CC1(C)Cc2c(sc3ncnc(N)c23)CO1,0,0,0,-,0,0
CC(=O)N1c2ccc(Cl)cc2C2C=CCC2C1c1cccc2ccccc12 (stereo not given),0,13µM,0,?,0,?
COCc1cc(C)nc(OCC(=O)N/N=C/c2ccc(O)cc2)c1C#N,0,0,0,0,0,0
CN(C)c1ccc(N2C(=O)CSC2=S)cc1,?,?,40µM,?,40µM,0
CC(C)C(=O)Nc1nc(-c2ccc([N+](=O)[O-])cc2)cs1,0,0,0,0,0,0
O=C(NCCO)C1CCN(S(=O)(=O)c2ccc(F)cc2)CC1,0,0,0,0,0,0
Cc1ccc(CNC(=O)C(C(C)C)N2Cc3ccccc3C2=O)cc1 (stereo not given),0,0,0,-,0,-
CN(C)c1nc(-c2cn(CCC#N)c3ccccc23)cs1,0,28µM,50µM,-,?,0
CC(=O)c1cccc(OC(=O)c2ccc3c(=O)n4c(nc3c2)CCC4)c1,0,7.08µM,0,0,0,-
CC(C)(Sc1cc(C(C)(C)C)c(O)c(C(C)(C)C)c1)Sc1cc(C(C)(C)C)c(O)c(C(C)(C)C)c1,0,0,0,0,0,0
CCc1nnc(NS(=O)(=O)c2ccc(N3C(=O)c4ccccc4C3=O)cc2)s1,0,?,?,0,0,0
CCCCC(=O)O[C@]1(C(=O)CO)CCC2C3CCC4=CC(=O)CCC4(C)C3C(O)CC21C (stereo not given in full),-,0[12.7 µM],-,-,-,0
O=C(CSc1nnc(-c2ccco2)c(-c2ccco2)n1)c1ccccc1,?,0,45µM,0,0,0
NCCCC[C@H]1NC(=O)[C@H](CCC(=O)O)NC(=O)c2cc([N+](=O)[O-])cc(I)c2OCC[C@@H](C(N)=O)NC1=O,0,25µM,50µM,0,0,0
O=C(CS(=O)(=O)Cc1ccccc1)Nc1nnc(C2CCCCC2)s1,0,56.2µM,0,0,0,0
CCOc1ccc(C2C(C(=O)c3ccc(C)o3)=C(O)C(=O)N2c2cc(C)on2)cc1OC (stereo not given),0,50.1µM,0,-,0,0
COc1ccc(C(=O)N(Cc2ccccc2)Cc2ccccc2)c(O)c1,-,-,0,-,-,-
NCCC(=O)N[C@@H](Cc1cnc[nH]1)C(=O)O,-,-,-,-,-,0
CC(=O)Nc1nc(N2C(=O)c3ccccc3C2=O)n(-c2ccccc2)n1,0,?,79µM,0[11.4 µM],?,8.9µM
SMILES,HP1b chromo inh,G9a block,JMJD2A Tudor inh,L3MBTL1 block,BAZ2B block,Sfp PPTase inh
Cc1cc(C)c2c(N)c(C(=O)NC3CCCC3)sc2n1,0,35µM,0,0,0,0
CC1=C(C#N)C(NC(=O)c2cccc(Cl)c2)(C(F)(F)F)C(=O)N1 (stereo not given),0,0,0,0,0,0
Cc1noc(NS(=O)(=O)c2ccc(NC(=O)/C=C/c3ccc(C(C)C)cc3)cc2)c1C,0,45µM,0,-,?,0
O=C(CSc1ccc2nnc(-c3cccnc3)n2n1)Nc1ccccc1,0,50µM,0,-,0,0
CCOc1ccc(C(C)=O)cc1CN1C(=O)C(=O)N(CC)C1=O,0,0,0,0,0,0
NC(CCC(=O)NC(CCSC(CC(=O)O)C(=O)O)C(=O)NCC(=O)O)C(=O)O (stereo not given),-,-,-,-,-,0
Cc1[nH]c2ccccc2c1/C=N/NC(=S)NC(C)C,?,?,?,0,?,?
CN1CN(C)c2cccc3cccc1c23,?,1.4µM,0,0,?,0
COC(=O)c1ccccc1NC(=S)N1CCN(c2ccc(OC)cc2)CC1,0,?,56µM,-,-,0
COc1ccc(-c2nn3c(=O)cc(CN4CCN(C(=O)Nc5cc(C)ccc5C)CC4)nc3s2)cc1,0,0,0,-,0,-
CCNc1nc2c(cnn2C)c(=O)[nH]1,0,-,0,-,-,-

# Bioassay records (PubChem BioAssay)
